Source: PubChem BioAssay (Broad Institute)
A selection: hits, their analogues and other compounds. The true share with any hit is near 6.8%.
C diff HTS – C. difficile growth inhibition; 86,000 tested, 0.25% active; growth activity, negative = inhibition, % at 16 µg/mL (by protocol); Clostridium difficile clinical isolate growth, OD600, 24 h; active compounds read low;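 active = mean growth activity at or below -80% and every replicate also at or below -80%; inconclusive = mean at or below -80% but some replicate above -80%; inactive = mean growth activity above -80%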;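 also: 0% = DMSO wells and -100% = levofloxacin 16 µg/mL wells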
Pf Dd2 inh – blocks growth of Plasmodium falciparum Dd2 parasites; activity change, % at 10 µM; 94,000 tested, 2.3% active; P. falciparum Dd2 growth, SYBR Green, 72 h; active compounds read low; in the data active = activity change below about -80%; inconclusive = no clear call, values can overlap the other calls
T cruzi growth-1 – T. cruzi proliferation inhibition | T. cruzi beta-gal in NIH3T3, GalScreen luminescence, 90 h | inhibition, % at 8.34 µM | 77,000 tested, 5.9% active | AID 624255;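 active = mean inhibition above about 93%, with at least 55% of replicates each passing it, limit read from the data, passing the limit was not always enough; inconclusive = only one of those two conditions holds; inactive = neither condition holds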
T cruzi growth-2 – inhibitors of T. cruzi proliferation; shares compounds with T cruzi growth-1; T. cruzi beta-gal in NIH3T3, GalScreen luminescence, 90 h; inhibition, % at 8.35 µM; 5,600 tested, 72% active;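 active = mean replicate inhibition above about 95% and at least 55% of replicates individually reaching it, limit read from the data; inconclusive = only one of the two criteria is met; inactive = neither criterion is met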
T cruzi growth-3 – inhibitors of T. cruzi proliferation. T. cruzi beta-gal in NIH3T3, GalScreen luminescence, 90 h. shares compounds with T cruzi growth-1. inhibition, % at 2.09 µM. 5,600 tested, 21% active. AID 651740;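 active = mean inhibition above about 95%, with at least 55% of replicates also reaching it, limit read from the data; inconclusive = meets just one of the two conditions; inactive = meets neither condition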;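 also: plate controls were neutral control median for no effect and positive control median for full effect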
3T3 cytotox – kills mouse NIH/3T3 fibroblasts. shares compounds with T cruzi growth-1. NIH/3T3 viability, CellTiter-Glo ATP luminescence, 90 h. cytotoxicity (signal decrease), % at 8.35 µM. 5,600 tested, 14% active. AID 651742;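 active = mean signal decrease across replicates above about 35% based on untreated-well scatter, with enough replicates individually passing, limit read from the data; inconclusive = no rule stated though some were filed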;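 also: 0% = median of neutral control wells and 100% = median of positive control wells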
NIH3T3 tox 2 – kills mouse NIH/3T3 fibroblasts; 5,600 tested, 56% active; shares compounds with T cruzi growth-1; inhibition, % at 24.9 µM; NIH/3T3 viability, CellTiter-Glo ATP luminescence, 90 h;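 active = mean loss of cell viability signal at or above a set limit, and enough replicates individually reaching it; inconclusive = meets only the mean limit or only the replicate share; inactive = meets neither condition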;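 also: 0% = median of neutral control wells and 100% = median of positive control wells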
The depositor's hits bear a star; ? = inconclusive; / = no result shown.

SMILES	C diff HTS	Pf Dd2 inh	T cruzi growth-1	T cruzi growth-2	T cruzi growth-3	3T3 cytotox	NIH3T3 tox 2
COc1ccc(S(=O)(=O)N[C@H]2CC[C@@H](CC(=O)N3CCC(Cc4ccccc4)CC3)O[C@@H]2CO)cc1	-14.3	-1.1	18.8	/	/	/	/
CC(C)NC(=O)Nc1cccc2c1O[C@H](CN(C)C(=O)Nc1ccc3c(c1)OCO3)[C@H](C)CN([C@H](C)CO)C2=O	/	-16.1	37.2	/	/	/	/
C[C@@H]1CN([C@@H](C)CO)C(=O)c2cc(N(C)C)ccc2O[C@H]1CN(C)CC1CCCCC1	8.4	5.3	101.8*	-22.3	-98.8	-16.1	-4.0
COc1ccccc1NC(=O)N1C[C@@H]2[C@H](c3ccccc31)[C@@H](CO)N2C(C)=O	-0.9	3.1	68.7	/	/	/	/
C[C@H](CO)N1C[C@H](C)[C@@H](CN(C)Cc2ccc3c(c2)OCO3)OCCCC[C@H](C)Oc2ccc(NC(=O)Nc3ccccc3)cc2C1=O	9.1	-16.8	38.0	/	/	/	/
C[C@H](CO)N1C[C@H](C)[C@@H](CN(C)C)Oc2cc(C#CCC3CCCC3)ccc2S1(=O)=O	36.7	-30.9	?	107.3*	86.0	31.0	103.3*
C[C@H](CO)N1C[C@H](C)[C@@H](CN(C)Cc2ccccc2)OCCCC[C@H](C)Oc2ccc(NS(C)(=O)=O)cc2C1=O	6.8	-11.7	99.0*	11.5	10.9	-7.6	-1.1
C/C=C/c1ccc2c(c1)O[C@@H](CN(C)S(=O)(=O)c1ccc(C)cc1)[C@@H](C)CN([C@H](C)CO)S2(=O)=O	0.9	-15.6	113.6*	99.7*	80.6	31.7	67.3*
COc1cccc(S(=O)(=O)N2C[C@H](O)COC[C@H]3O[C@H](CC(=O)N4CCN(C)CC4)CC[C@@H]32)c1	/	4.4	-9.2	/	/	/	/
C[C@@H]1CN([C@@H](C)CO)C(=O)c2cc(C#CC3CCCC3)cnc2O[C@@H]1CN(C)C(=O)C1CC1	-2.5	-23.5	/	/	/	/	/
C[C@H](CO)N1C[C@H](C)[C@@H](CN(C)Cc2ccc(Oc3ccccc3)cc2)Oc2ccc(NC(=O)Cc3ccccc3)cc2C1=O	/	-1.1	?	77.8	83.1	7.4	89.1*
COc1ccc(C#Cc2ccc3c(c2)[C@@H]2[C@@H](CCN2C(=O)NC(C)C)[C@@H](CO)N3C)cc1	-15.7	-5.9	60.4	/	/	/	/
C[C@H]1CN([C@@H](C)CO)S(=O)(=O)c2ccc(-c3ccncc3)cc2O[C@H]1CN(C)C(=O)CC1CC1	4.7	-13.1	23.2	/	/	/	/
COc1ccc(NC(=O)Nc2cccc3c2O[C@@H](CN(C)S(=O)(=O)c2ccc(OC)cc2)[C@@H](C)CN([C@@H](C)CO)C3=O)cc1	7.0	-17.2	32.6	/	/	/	/
COCC(=O)Nc1ccc2c(c1)OC[C@H](C)N(CC1CC1)C[C@H](C)[C@@H](OC)CN(C)C2=O	-1.2	-29.3	/	/	/	/	/
CN(C)C(=O)C[C@@H]1C=C[C@@H](NC(=O)C2CCOCC2)[C@H](CO)O1	4.5	-13.0	/	/	/	/	/
C[C@H](CO)N1C[C@H](C)[C@H](CN(C)C(=O)C2CCCCC2)OCCCC[C@H](C)Oc2ccc(NS(=O)(=O)c3cccs3)cc2C1=O	10.4	-47.3	114.5*	81.9	45.1	7.0	9.9
O=C(C[C@@H]1C[C@@H]2c3cc(NC(=O)c4cccnc4)ccc3O[C@@H]2[C@H](CO)O1)NCc1ccccc1	/	29.9	-10.4	/	/	/	/
COc1ccc(CN(C)C[C@@H]2OCCCC[C@H](C)Oc3ccc(NC(=O)Nc4ccccc4)cc3C(=O)N([C@H](C)CO)C[C@@H]2C)cc1	3.5	-23.0	113.8*	88.0	109.3*	42.7*	107.3*
C[C@H](CO)N1C[C@H](C)[C@@H](CN(C)CC2CC2)OCCCC[C@H](C)Oc2ccc(NC(=O)CCC(F)(F)F)cc2C1=O	3.2	10.5	42.4	/	/	/	/
CC(C)NC(=O)Nc1ccc2c(c1)CC(=O)N([C@H](C)CO)C[C@H](C)[C@@H](CN(C)S(=O)(=O)c1ccc(F)cc1)O2	3.1	-24.1	51.2	/	/	/	/
C[C@@H]1CN([C@H](C)CO)C(=O)c2cc(C#C[C@@H](C)O)cnc2O[C@H]1CN(C)CC1CCCCC1	-1.3	27.6	7.3	/	/	/	/
C[C@@H]1CCCCO[C@@H](CN(C)S(=O)(=O)c2ccc(F)cc2)[C@H](C)CN([C@H](C)CO)C(=O)c2cc(NC(=O)Nc3ccc(F)cc3)ccc2O1	7.1	-81.6*	100.0*	104.1*	91.4	12.3	-4.7
C[C@@H]1CCCCO[C@H](CN(C)Cc2ccc(Cl)c(Cl)c2)[C@@H](C)CN([C@H](C)CO)C(=O)c2cc(NS(=O)(=O)c3cccs3)ccc2O1	6.5	-21.3	116.5*	105.2*	1.9	8.7	56.7*
O=C(C[C@H]1CC[C@H]2[C@@H](COC[C@H](O)CN2C(=O)Nc2ccc(Cl)cc2)O1)N1CCCCC1	2.1	-3.2	30.2	/	/	/	/
SMILES	C diff HTS	Pf Dd2 inh	T cruzi growth-1	T cruzi growth-2	T cruzi growth-3	3T3 cytotox	NIH3T3 tox 2
CC(C)C#Cc1ccc([C@H]2[C@@H](C#N)N(C(=O)C3CCC3)[C@@H]2CO)cc1	-4.3	-10.5	90.4	/	/	/	/
COCC(=O)Nc1ccc2c(c1)[C@@H]1C[C@H](CC(=O)NCc3ccccn3)O[C@@H](CO)[C@@H]1O2	-1.1	11.6	-12.8	/	/	/	/
C[C@@H]1CN([C@H](C)CO)C(=O)c2cc(/C=C/c3ccccc3)cnc2O[C@@H]1CN(C)Cc1ccc2c(c1)OCO2	18.4	-59.1	86.0*	108.5*	67.0	21.0	102.1*
Cc1cccc(-c2ccc([C@@H]3[C@H](CO)N4CCCCN(C(=O)c5ccncc5)C[C@@H]34)cc2)c1	-5.5	18.1	16.4	/	/	/	/
CCCC(=O)Nc1ccc2c(c1)C(=O)N(C)C[C@@H](OC)[C@H](C)CN(CC1CCOCC1)[C@@H](C)CO2	/	/	0.0	/	/	/	/
CN1c2ccc(-c3cccc(C#N)c3)cc2[C@@H]2[C@@H](CCN2C(=O)CC2CC2)[C@H]1CO	-9.1	8.0	96.1	/	/	/	/
O=C(c1ccc2c(c1)OCO2)N1CCCCN2[C@H](C1)[C@@H](c1ccc(-c3ccccc3)cc1)[C@@H]2CO	42.7	3.3	87.5	/	/	/	/
COc1ccc(-c2ccc3c(c2)[C@H]2[C@H](CCN2C(=O)C2CCOCC2)[C@@H](CO)N3C)cc1	-5.2	-4.3	11.6	/	/	/	/
O=C(Nc1ccccc1)N1CCCCN2[C@H](CO)[C@H](c3ccc(-c4ccncc4)cc3)[C@H]2C1	-4.2	-13.4	96.0*	93.7	64.7	-27.4	-4.0
COc1ccc(S(=O)(=O)N2CC[C@@H]3[C@@H](CO)Nc4ccc(C5=CCCCC5)cc4[C@@H]32)cc1	-3.5	-70.4	/	/	/	/	/
O=C(C[C@H]1CC[C@H]2[C@@H](COC[C@H](O)CN2C(=O)Nc2ccc(Cl)c(Cl)c2)O1)NCc1ccc(Cl)c(Cl)c1	/	-12.2	97.0*	84.5	64.0	40.6*	105.4*
